Assay results as given in PubChem BioAssay (Tox21).
Inconclusive results are not listed. Entries that show only a call come without a potency. Calls of active or inactive are those of the source. The call rests on the fitted dose curve.

Test: p53 small molecule agonists, cell-based qHTS assay with human liver microsomes: qHTS cell viability counter screen (AID 1963579); further: nearly all actives have a fitted effect of over 45% in size
Conditions: p53RE-bla HCT-116 viability, ATP luminescence, 16 h, HLM; series mostly up to 66 µM
From the text: National Center for Advancing Translational Sciences [NCATS]
Division of Preclinical Innovation [DPI]
U.S. Environmental Protection Agency [EPA]
National Institutes of Environmental Health Sciences [NIEHS]
National Toxicology Program [NTP]
U.S. Food and Drug Administration [FDA]
p53, a tumor suppressor protein, is activated following cellular insult, including DNA damage and other cellular stresses. The activation of p53 regulates cell fate by inducing DNA repair, cell cycle arrest, apoptosis, or cellular senescence. The activation of p53, therefore, is a good indicator of DNA damage and other cellular stresses. […] The activation of the reporter gene under culture conditions can be detected by fluorescence intensity. This cell line was used to screen the Tox21 10K compound library in the condition of presence of human liver microsomes and to identify agonists that activate the p53 signaling pathway after in vitro metabolic activation (Ooka et al., Archive of Toxicology 96:1975-1987, 2022).
Tox21 Assay Protocol Summary:
The p53RE-bla cells were dispensed at 4,000cells/3ul/well in 1536-well black-clear bottom plates. After the assay plates were incubated at 37 C, 5% CO2 incubator for 5 hours, 23 nL of compounds dissolved in DMSO, positive controls or DMSO only was transferred to the assay plate. Following compound addition, 3 uL of human liver microsomes (XenoTech, Kansas City, KS) at final concentration of 0.5 mg/mL and 1uL of B-Nicotinamide adenine dinucleotide 2'-phosphate (NADPH) at final concentration of 0.5 mg/mL were transferred to the assay plate. The plates were incubated at 37 C for 16 hours. 1 uL of LiveBLAzer detection mixture was added to each well and the plates were incubated at room temperature in the dark for 2 h. Fluorescence intensity at 460 and 530 nm emission and 405 nm excitation were measured by an Envision plate reader. For cell viability readout that measures cytotoxicity, 4 ul/well of CellTiter-Glo reagent was added into the assay plates using a Flying Reagent Dispenser. After 30 min incubation at room temperature, the luminescence intensity in the plates was measured using a ViewLux plate reader.
In the case of C[C@H]1[C@@H](c2ccccc2)NC(=O)N1C, the Potency was “inactive”.
With Nc1cc(Cl)cc(S(=O)(=O)O)c1O the Potency was “inactive”.
In the case of CO[C@@]1(NC(=O)Cc2cccs2)C(=O)N2C(C(=O)O)=C(COC(N)=O)CS[C@@H]21, the Potency was “inactive”.
With CC[C@H]1OC(=O)[C@H](C)[C@@H](O[C@H]2C[C@@](C)(OC)[C@@H](O)[C@H](C)O2)[C@H](C)[C@@H](O[C@@H]2O[C@H](C)C[C@H](N(C)C)[C@H]2O)[C@](C)(O)C[C@@H](C)CN(C)[C@H](C)[C@@H](O)[C@]1(C)O the Potency was “inactive”.
With CC(C)CCOC(=O)/C=C/c1ccccc1 the Potency was “inactive”.
In the case of N=C(N)N, the Potency was “inactive”.
With CCN(CC)c1ccc(C(=C2C=CC(=[N+](CC)CC)C=C2)c2cc(S(=O)(=O)O)ccc2S(=O)(=O)[O-])cc1 the Potency was “inactive”.
For c1ccc(-c2nc3ccccc3[nH]2)cc1, the Potency was “inactive”.
In the case of CC1(C)O[C@@H]2C[C@H]3[C@@H]4CCC5=CC(=O)C=C[C@]5(C)[C@H]4[C@@H](O)C[C@]3(C)[C@]2(C(=O)CO)O1, the Potency was “inactive”.
With CCOC(=O)c1nc(C(Cl)(Cl)Cl)n(-c2ccc(Cl)cc2Cl)n1 the Potency was “inactive”.
With COC(=O)[C@@H]1CC2=CC(=O)CC[C@]2(C)[C@@]23O[C@@H]2C[C@@]2(C)[C@@H](CC[C@@]24CCC(=O)O4)[C@H]13 the Potency was “inactive”.
In the case of CCCCC1C(=O)N(c2ccccc2)N(c2ccc(O)cc2)C1=O (stereo not given), the Potency was “inactive”.
With C[Si](C)(C)C the Potency was “inactive”.
With Cc1ccc(OC(=O)CC(C)C)cc1 the Potency was “inactive”.
For CC(C)C[C@H](NC(=O)CNC(=O)[C@H](Cc1ccc(O)cc1)NC(=O)[C@H](CO)NC(=O)[C@H](Cc1c[nH]c2ccccc12)NC(=O)[C@H](Cc1cnc[nH]1)NC(=O)[C@@H]1CCC(=O)N1)C(=O)N[C@@H](CCCN=C(N)N)C(=O)N1CCC[C@H]1C(=O)NCC(N)=O (stereo in doubt), the Potency was “inactive”.
In the case of CCCCCCC(O)CCCCCCCCCCC(=O)O (stereo not given), the Potency was “inactive”.
With CC(=O)OCC(=O)[C@@]1(O)[C@H](OC(C)=O)C[C@H]2[C@@H]3CCC4=CC(=O)C=C[C@]4(C)[C@@]3(F)[C@@H](O)C[C@@]21C the Potency was “inactive”.
With CCC(Cl)CCC(Cl)C(Cl)CC(Cl)C(Cl)C(Cl)CCl (stereo not given) the Potency was “inactive”.
For O=C(NOCC1CC1)c1ccc(F)c(F)c1Nc1ccc(I)cc1Cl, the Potency was “inactive”.
In the case of CCCCCCCCCCCCN(CCCCCCCCCCCC)CCCCCCCCCCCC, the Potency was “inactive”.
With CN(C)[C@@H]1C(=O)C(C(N)=O)=C(O)[C@@]2(O)C(=O)C3=C(O)c4c(O)ccc(Cl)c4[C@@H](O)[C@H]3C[C@@H]12 the Potency was “inactive”.
In the case of Nc1ccc2ccccc2c1S(=O)(=O)O, the Potency was “inactive”.
In the case of COc1ccc(OC(F)(F)F)cc1CN[C@H]1CCCN[C@H]1c1ccccc1, the Potency was “inactive”.
With [O-][N+](=Nc1ccccc1)c1ccccc1 the Potency was “inactive”.
For COc1ccnc(CS(=O)c2nc3cc(OC(F)F)ccc3[nH]2)c1OC (stereo not given), the Potency was “inactive”.
In the case of CCCCN1C(=O)[C@@H]([C@H](O)C2CCCCC2)NC(=O)C12CCN(Cc1ccc(Oc3ccc(C(=O)O)cc3)cc1)CC2, the Potency was “inactive”.
With CC(C)N(c1ccccc1)C(C)C the Potency was “inactive”.
For N=C(N)S(=O)O, the Potency was “inactive”.
With CC(C)C(C)C the Potency was “inactive”.
With CC1=NN(c2cc(S(=O)(=O)O)ccc2Cl)C(=O)C1N=Nc1ccccc1 (stereo not given) the Potency was “inactive”.
For CC(C)(C)CC(C)(C)c1ccc(O)c(Cc2ccc(Cl)cc2Cl)c1, the Potency was “inactive”.
For S=C(S)NCCNC(=S)S, the Potency was “inactive”.
In the case of CCCOC(=O)CCCCC(=O)OCCC, the Potency was “inactive”.
For CCCCNc1ccc(C(=O)OCCOCCOCCOCCOCCOCCOCCOCCOCCOC)cc1, the Potency was “inactive”.
For COc1cc(C=C2CCC/C(=C\c3ccc(O)c(OC)c3)C2=O)ccc1O, the Potency was “inactive”.
In the case of O=Cc1ccc(O)c(O)c1O, the Potency was “inactive”.
In the case of Cc1ccc(Br)cc1, the Potency was “inactive”.
With CCOc1ccc2nc3cc(N)ccc3c(N)c2c1 the Potency was “inactive”.
With CNCC[C@H](Oc1cccc2ccccc12)c1cccs1 the Potency was “inactive”.
For CC/C=C\CCCCCO, the Potency was “inactive”.
